According to PubChem BioAssay (NCI):
Compounds without any hit were thinned out: in the full panel of roughly 79,000, 15% have a hit. Values without a mark were called inactive. Active and inactive are the calls of the source. Rule as the data show it: active = growth inhibition above about 70%; inactive = the rest. Where a SMILES comes first, the peptide text is derived from it. [ ]: non-standard residue; d: D form. Hpg = N[CH](C(=O)O)c1ccc(O)cc1

Experiments:
[1] = NCI Yeast Anticancer Drug Screen. Data for the rad50 strain (AID 155);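 also: 0% = growth of vehicle-only cultures of the same strain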; details: S. cerevisiae rad50 strain growth inhibition; at 50.0 µM; active compounds read high
Method in brief: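 Relative growth inhibition (compound vs vehicle) was measured in yeast with a defined repair-gene alteration.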

[2] = NCI Yeast Anticancer Drug Screen. Data for the mec2-1 strain (AID 157); details: S. cerevisiae mec2-1 strain, at 50.0 µM, active compounds read high
Method in brief: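 Readout is yeast growth inhibition, normalised to vehicle-treated controls, in the mec2-1 strain exposed to compound.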

[3] = NCI Yeast Anticancer Drug Screen. Data for the sgs1 mgt1 strain (AID 161);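 also: 0% = growth of cultures given vehicle only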; details: S. cerevisiae sgs1 mgt1 strain, at 50.0 µM, active compounds read high
Method in brief: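 Yeast cells carrying a defined DNA-repair defect were exposed to test compounds. Growth inhibition was measured relative to vehicle-treated controls.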

[4] = NCI Yeast Anticancer Drug Screen. Data for the cln2 rad14 strain (AID 165);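 also: 0% = growth equal to vehicle treated cultures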; details: S. cerevisiae cln2 rad14 strain, at 50.0 µM, active compounds read high
Method in brief: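 Relative to vehicle controls, growth inhibition of compound-treated cln2 rad14 yeast was recorded.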

[5] = NCI Yeast Anticancer Drug Screen. Data for the bub3 strain (AID 167); details: S. cerevisiae bub3 mutant strain, at 50.0 µM, active compounds read high
Method in brief: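 Screening used yeast with an engineered genetic alteration affecting cell cycle control. Compound-exposed cultures were compared with vehicle cultures, and reduced growth was taken as inhibition.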

[6] = NCI Yeast Anticancer Drug Screen. Data for the mlh1 rad18 strain (AID 175); details: S. cerevisiae mlh1 rad18 strain growth inhibition; at 50.0 µM; active compounds read high
Method in brief: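 Test agents were incubated with a yeast strain of defined genotype (DNA damage repair defect). Inhibition of growth was derived by comparison with vehicle-exposed cultures.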

Row | Structure (SMILES) | growth inhibition [1] | growth inhibition [2] | growth inhibition [3] | growth inhibition [4] | growth inhibition [5] | growth inhibition [6]
1 | Cc1ccc(C(=O)CC(C#N)c2ccccc2)cc1 (stereo unspecified) | 25.6% | 17.4% | 13.4% | 18.1% | 5.55% | 12.7%
2 | S=C(NCc1ccc(Cl)cc1Cl)Nc1ccccc1 | 23.1% | 73% (active) | 75.8% (active) | -1.8% | 64.7% | 72.5% (active)
3 | O=C(C[n+]1ccccc1-c1ccccn1)c1ccc(-c2ccccc2)cc1 | 7.9% | 10.7% | 22.4% | -14.7% | 1% | 34.6%
4 | O=c1c2ccccc2nnn1O | 12.8% | 0.2% | 4.55% | -23.1% | -5.95% | 6.45%
5 | COc1ccc(-c2cc(-c3ccccc3)c(C#N)c(=O)[nH]2)cc1 | 22.9% | 5.85% | 17.4% | 17% | 6.3% | 21%
6 | Cc1cc(/C=N/NC(=O)c2ccccc2NC(=O)c2ccccc2Cl)ccc1O | 20.6% | 9.8% | 39.2% | 11.9% | 9.1% | 34.8%
7 | CC(=O)Nc1ccc(F)c(N)c1 | -3.2% | -13.2% | 8.7% | -11.9% | -9.1% | 15.1%
8 | O=C1CSC(c2cccc(O)c2)N1c1nncs1 (stereo unspecified) | 6.75% | 12.9% | 21.9% | 12.7% | 14.2% | 15.2%
9 | COc1ccc2c(c1)OC[C@@H]1c3cc(NC(=O)c4ccccc4)c(OC)cc3N(S(=O)(=O)c3ccccc3)[C@H]21 | -22.8% | -6.4% | -18.1% | -3.3% | 2.25% | -2.25%
10 | CC(C)CC(N)C(=O)NC(C(=O)O)c1ccc(O)cc1 (stereo unspecified) (H-Leu-[Hpg]-OH; configuration not given here) | -5.3% | -10.1% | 3.4% | -20.4% | 2.7% | 15.8%
11 | O=C1c2[nH]c3ccccc3c2CN1CCc1ccccc1 | -2.4% | -15.9% | 4.7% | -14.5% | -4.45% | -5.1%
12 | O=Nc1ccc(O)c2ncccc12 | 7.15% | -9.45% | 15.7% | -26.6% | 1.5% | 31%
13 | Cc1nc(N)nc2c1CCC(=O)N2 | 11.7% | 7.6% | -3.1% | -37.6% | 0.65% | 1.7%
14 | COc1ccc(/C=C/C(=O)c2sc(N)nc2C)cc1 | 26.5% | -5.55% | -0.4% | 24.6% | 3.95% | 13.6%
15 | Cc1ccccc1C(OCCN(C)C)c1ccccc1 (stereo unspecified) | -46.2% | -44.8% | -44% | -6.65% | -39% | -28.1%
16 | COc1ccc2c(c1)Sc1c(Cl)c3c(c(Cl)c1=N2)Sc1cc(OC)ccc1N=3 | 19.5% | -4.75% | 0.7% | 21.7% | -2.2% | 13.9%
17 | O=c1n(CCCN2CCN(c3cccc(Cl)c3)CC2)nc2ccccn12 | 45.9% | 11.4% | 21.9% | 19.8% | -1.4% | 8.35%
18 | Cc1csc(=NCc2cccnc2)n1C | 14.7% | -9.75% | 23.6% | 23.4% | 19.8% | 15.8%
19 | CC(C)N(C=C(C#N)C#N)C(C)C | 15.5% | 7.5% | -0.4% | -57.5% | 3.75% | 4.6%
20 | CCc1cccc(CC)c1N=Cc1ccccc1O | 32.8% | 11% | 21.6% | 16.1% | 10.8% | 19%
21 | O=C(O)c1c(F)c(F)c(C(=O)O)c(F)c1F | 6.25% | -15.8% | 16.3% | 15.1% | 14.9% | 11.5%

Row | Structure (SMILES) | growth inhibition [1] | growth inhibition [2] | growth inhibition [3] | growth inhibition [4] | growth inhibition [5] | growth inhibition [6]
22 | O=C(O)C(=Cc1ccnc2ccccc12)C(=O)O | 7.75% | -13.7% | -35.8% | 15.7% | -52.2% | 3.5%
23 | NCCCC(NC(=O)CCCCCCCCN=C(N)N)C(O)CCCCCCCCN=C(N)N (stereo unspecified) | 20.9% | 14.8% | 4.55% | -6.8% | 22.3% | 0.75%
24 | C/C=C/C=C1/OC(C)=C(C(=O)OCC)C1=O | 7.95% | -15.6% | 6.55% | 11.4% | -8.95% | -1.9%
25 | OCC(O)CNc1ncnc2ccccc12 (stereo unspecified) | -1.65% | -11.8% | 3.4% | -26.4% | 1.7% | 10.2%
26 | CC([C@H]1CC[C@H]2[C@@H]3CC=C4C[C@@H](O)CC[C@]4(C)[C@H]3CC[C@]12C)C(O)(c1ccccc1)c1ccccc1 (stereo partly specified) | 40.9% | 19.8% | 43.4% | 37.6% | 23.4% | 25.2%
27 | O=C(O)C1C(C(=O)O)C2C3C4C1C1C2C3C41 (stereo unspecified) | 2.9% | 3.15% | -4.2% | -21.9% | 13.3% | -0.15%
28 | CC(=O)OC/C(C)=N\NS(=O)(=O)c1cc(Cl)c(Cl)cc1Cl | 15.1% | 16.4% | 15.8% | 13.8% | 6.8% | 13.5%
29 | O=C(/C=C/C(=O)NCCc1ccccc1)NCCc1ccccc1 | -13.4% | 0.85% | 9.15% | -7.45% | 46.4% | 17.4%
30 | NC(=S)c1ccccc1N=Cc1cccs1 | 26.8% | 16.1% | 14.2% | -7.7% | 53.6% | 41.5%
31 | Cc1cc(C)c2[nH]c(=O)c(Br)c(C)c2c1 | 29.8% | 11.8% | 34.2% | 22.1% | 3.85% | 19.4%
32 | C/C(=N/NC(=S)NNC(=S)N(C)c1ccccc1)c1nccc2ccccc12 | 85.8% (active) | 87% (active) | 86% (active) | 79.2% (active) | 76.6% (active) | 79.8% (active)
33 | NC1=C(O)C(=O)C(c2cccc(O)c2)O1 (stereo unspecified) | -8.1% | -10.1% | 7.9% | -5.05% | 3.2% | 8.45%
34 | O=C1CCSC(=S)N1c1ccccc1 | 38.2% | 4.8% | 23.8% | -32.2% | -5.4% | 27.1%
35 | Cc1ccc(S(=O)(=O)N2CCCN(S(=O)(=O)c3ccc(C)cc3)COC2)cc1 | 4.1% | 11.6% | -8.4% | 3.1% | -10.4% | -1.25%
36 | O=C(Nc1ccc(Cl)c(Cl)c1)Oc1ccc(-c2ccccc2)cc1 | 73.2% (active) | 88% (active) | 93.2% (active) | 43.6% | 87.5% (active) | 95.7% (active)
37 | Cc1onc(-c2ccccc2)c1NC(=O)OC(C)c1cccnc1 (stereo unspecified) | -6.3% | -22.9% | 3.7% | 4.9% | 18.1% | 3.55%
38 | CC(=O)N(CN1C(=O)CCC1C(=O)O)c1ccccc1Cl (stereo unspecified) | 10.3% | 14.4% | -13.6% | -4.35% | -3.85% | -40.5%
39 | COC(=O)C1=C(O)C(C(=O)OC)[C@@]2(O)[C@@H](C(=O)OC)[C@H](C)C[C@@H]1[C@@H]2C(=O)OC (stereo partly specified) | 41.6% | 15.4% | 47% | -1.05% | 23.1% | 38.5%
40 | COC(=O)c1cccc(C)c1C(=O)c1ccc(C)cc1C | 9.65% | 26.6% | 53.1% | -22.5% | 57.8% | 57.2%
41 | Clc1ccc([I+]c2ccc(Cl)cc2)cc1 | 96.2% (active) | 95.5% (active) | 97.5% (active) | 97.4% (active) | 97% (active) | 97.2% (active)
